Source: PubChem
aSyn UTR act: Activators working through SNCA 5'UTR binding (MLPCN); alpha-synuclein 5'UTR reporter, activators screen; activity score, % (tested at 7.5 µM), hits read low; 300,000 compounds, 7.1% hits; AID 1814; in the data active = activity score below about -60%
Each line names hits and unclear results; the compound was inactive in the other large screens. A selection follows.

CC(=O)Nc1ccc(OCc2nnc(-c3ccc(Cl)cc3)o2)cc1	aSyn UTR act -95.6
O=C(COc1cccc2c1CCNC2=O)Nc1cccc(C(F)(F)F)c1	aSyn UTR act -84
CCn1c(SCC(=O)c2ccc(Cl)cc2)nnc1C(C)C	aSyn UTR act -76
COc1ccc(N=CC2=C(O)c3ccccc3C2=O)cc1	aSyn UTR act -80
CCc1ccc(/C=C\C(=O)N2CCCC2)cc1	aSyn UTR act -78
O=C(NCCCN1CCOCC1)c1sc2cc(F)ccc2c1Cl	aSyn UTR act -62
Nc1nccc(-c2ccc(-n3cccc3)cc2)n1	aSyn UTR act -132
COCCn1c(C)cc(C(=O)COC(=O)c2cccc(O)c2)c1C	none
O=C(CNC(=O)c1cccs1)N/N=C/c1ccco1	aSyn UTR act -125
O=C1c2ccccc2C(=O)N1CCOc1ccccc1	aSyn UTR act -96
COc1ccc(C(=O)CCc2ccccc2)cc1	aSyn UTR act -110.7
Cc1ccnc(NC(=O)/C=C/c2cccs2)c1	aSyn UTR act -77
CC(Oc1c(Cl)cccc1Cl)C1=NCCN1 (stereo unspecified)	aSyn UTR act -80
CC(=O)Nc1ccc(-c2cc3ccccc3o2)cc1	aSyn UTR act -147
C=CCc1ccc(OCCOc2cccc3ccc(C)nc23)c(OC)c1	aSyn UTR act -69
Cc1ccc(N=Nc2cc(C)ccc2N)cc1	none
Cc1cnc(NC(=O)c2sc(Nc3ccccc3)nc2N)o1	aSyn UTR act -115
Cc1ccc(Nc2cc(C)nc(-c3ccccc3)n2)cc1	aSyn UTR act -124.0
COc1cc2c(cc1NC(=O)COC(=O)C(CCSC)NC(=O)c1ccccc1Cl)oc1ccccc12 (stereo unspecified)	aSyn UTR act -136
Cc1ccccc1CSc1nnc(-c2cnccn2)n1C	aSyn UTR act -104.5
OCC1CCCN(C(=S)NCCc2ccccc2)C1 (stereo unspecified)	aSyn UTR act -106.5
O=C(/C=C/c1ccccc1[N+](=O)[O-])Nc1cccnc1	aSyn UTR act -123
CC(OC(=O)c1ccc2c(c1)OCCO2)C(=O)c1ccccc1 (stereo unspecified)	aSyn UTR act -133
Cc1cccc(NC(=O)C2COc3ccccc3O2)n1 (stereo unspecified)	aSyn UTR act -71.0
COc1ccc(NC(=O)/C(C#N)=C/c2ccc(Br)o2)cc1	aSyn UTR act -66
CC(C)Cc1ccc(/C=C/C(=O)N2CCCCC2)cc1	aSyn UTR act -121
Cc1c(C(=O)N2CCc3ccccc32)oc2ccccc12	aSyn UTR act -126
COc1cc(/C=C/C(=O)c2ccc(O)cc2)ccc1OCC#N	aSyn UTR act -134
COC(=O)c1ccc(NC(=O)c2cccc(OC)c2)cc1	aSyn UTR act -255
CSc1cccc(NC(=O)N2CCCC(CNS(=O)(=O)Cc3ccccc3)C2)c1 (stereo unspecified)	aSyn UTR act -98
Cc1csc(NC(=O)c2cc(C)oc2C)n1	aSyn UTR act -128.5
O=C(NCCSC1CCCCC1)c1ccccc1	aSyn UTR act -67
O=c1cc(N2CCN(c3ccccc3Cl)CC2)[nH]c(=O)n1Cc1ccc(F)cc1	aSyn UTR act -72
O=C(c1ccc2ccccc2c1)N1CCc2ccccc21	aSyn UTR act -100.1
CNc1c(N)c(=O)oc2ccccc12	aSyn UTR act -74
CCOCc1nnc(NC(=O)c2cccc(OC)c2)s1	aSyn UTR act -96
N/C(=N\OC(=O)/C=C/c1ccccc1Cl)c1cccnc1	aSyn UTR act -248
Cc1ccc(C2=N/C(=C/N3CCOCC3)C(=O)O2)cc1	aSyn UTR act -100
CCOC(=O)c1ccc(N/C=C/C(=O)c2ccco2)cc1	aSyn UTR act -85.0
Cc1cc2c(ccc3c2no[n+]3[O-])nn1	aSyn UTR act -100
c1ccc(SCCN2CCc3ccccc3C2)cc1	aSyn UTR act -97.0
CC1CCc2nc(/C(C#N)=C/c3cccnc3)sc2C1 (stereo unspecified)	aSyn UTR act -192
O=S(=O)(c1ccc(Cl)cc1)N1CCN(Cc2ccc(O)c3ncccc23)CC1	none
COc1ccc(NC(=O)CCSc2ccc(F)cc2)cc1	aSyn UTR act -92.7
COc1ccc(C(=O)CC(=O)C(=O)Nc2ccc(C)c(C)c2)cc1	aSyn UTR act -63.4
[O-][n+]1ccccc1SC/C=C/c1ccccc1	aSyn UTR act -65
O=C(c1ccco1)N1CCN(c2ccc(N3CCCCC3)nn2)CC1	aSyn UTR act -133
CN(C)S(=O)(=O)c1ccc(C(=O)Nc2ccc3ncccc3c2)cc1	aSyn UTR act -86
Cc1ccc(Nc2nc(NCCO)c3ccccc3n2)cc1C	aSyn UTR act -76.0
CCC(C)(C)NC(=O)C(c1ccncc1)N(C(=O)c1sc(C)nc1C)c1ccc(C)cc1 (stereo unspecified)	aSyn UTR act -62
COc1ccccc1NC(=O)N(Cc1ccco1)Cc1cc2ccc(C)c(C)c2[nH]c1=O	none
Cc1cccc(/C(N)=N/OC(=O)c2ccc(F)cc2)c1	aSyn UTR act -141
